Consider eight molecules from ChEMBL document CHEMBL3988442, “University of Dundee, Small-Polar-MMV Screening Library” (2021).

Holding throughout (design): scale not given: direction of the effect not stated beside the values
In assay [1] the target is Protein translocase subunit SecA (Escherichia coli (strain K12)) (UniProt P10408). As to the kind of experiment: Assay to Identify E. coli SecA ATPase Inhibitors. Conditions: 30 µM. Type of assay: functional.
The target in assay [2] is T1, Ubiquitin-activating enzyme e1, putative (Leishmania donovani (strain BPK282A1)) (UniProt E9BSI1).
T1 sequence (whole entry): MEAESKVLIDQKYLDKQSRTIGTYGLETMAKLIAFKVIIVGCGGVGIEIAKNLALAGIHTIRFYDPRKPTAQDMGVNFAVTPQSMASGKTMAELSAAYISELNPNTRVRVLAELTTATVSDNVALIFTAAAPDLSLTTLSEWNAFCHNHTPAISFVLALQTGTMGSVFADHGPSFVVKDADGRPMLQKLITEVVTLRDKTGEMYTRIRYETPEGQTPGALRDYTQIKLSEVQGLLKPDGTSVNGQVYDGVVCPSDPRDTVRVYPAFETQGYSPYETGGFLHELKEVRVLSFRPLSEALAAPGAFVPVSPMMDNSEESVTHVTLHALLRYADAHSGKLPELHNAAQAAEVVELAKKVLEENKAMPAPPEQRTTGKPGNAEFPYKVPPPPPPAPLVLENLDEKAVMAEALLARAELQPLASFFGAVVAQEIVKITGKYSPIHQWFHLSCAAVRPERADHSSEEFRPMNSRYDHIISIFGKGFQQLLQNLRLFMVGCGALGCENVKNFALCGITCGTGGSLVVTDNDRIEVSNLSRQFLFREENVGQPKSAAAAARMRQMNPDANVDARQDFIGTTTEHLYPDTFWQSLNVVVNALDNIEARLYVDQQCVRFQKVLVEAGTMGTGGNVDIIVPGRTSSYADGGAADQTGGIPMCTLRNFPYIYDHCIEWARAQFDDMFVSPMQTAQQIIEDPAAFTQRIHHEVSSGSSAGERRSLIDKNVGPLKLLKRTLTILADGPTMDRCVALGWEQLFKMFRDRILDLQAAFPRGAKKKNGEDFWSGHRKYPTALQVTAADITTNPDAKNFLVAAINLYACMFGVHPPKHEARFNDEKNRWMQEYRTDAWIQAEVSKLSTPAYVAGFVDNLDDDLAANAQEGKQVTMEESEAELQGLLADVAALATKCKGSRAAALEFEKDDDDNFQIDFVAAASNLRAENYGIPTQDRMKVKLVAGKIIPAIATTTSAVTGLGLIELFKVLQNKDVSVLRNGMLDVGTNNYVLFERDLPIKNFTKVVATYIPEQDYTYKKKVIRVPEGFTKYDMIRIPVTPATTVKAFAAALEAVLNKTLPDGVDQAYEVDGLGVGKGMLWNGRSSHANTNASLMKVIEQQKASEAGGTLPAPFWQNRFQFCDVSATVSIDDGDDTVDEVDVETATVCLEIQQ
The assay is described as follows: Leishmania donovani Ubiquitin Activating Enzyme (LdE1). The class given is functional. The settings on record: 30 µM.

Assay [3] concerns the target AMP-activated protein kinase, AMPK (Homo sapiens) (UniProt P54646+O43741+P54619+Q9UGJ0+Q9Y478+Q13131+Q9UGI9). As to the kind of experiment: AMP-dependent Kinase enzyme assay. An in vitro enzyme assay that detects ADP turnover that is directly proportional to AMPK activity. This uses naive AMPK that is activated during the assay with MK-8722. Type of assay: functional. The settings on record: 30 µM.

Assay [4] addresses Sialic acid-binding Ig-like lectin 9 (Homo sapiens) (UniProt Q9Y336). The assay is described as follows: Hs-Siglec9 ALPHAscreen SOP 20170721. Conditions: 10 µM.
A further assay deals with Trypanosoma cruzi. As to the kind of experiment: Trypanosoma cruzi phosphomannomutase and mannose-1-phosphate guanylyltransferase assay. Conditions: 10 µM. Type of assay: functional.
In assay [5] the target is T2, Arginase-2, mitochondrial (Homo sapiens) (UniProt P78540).
T2 sequence (whole entry): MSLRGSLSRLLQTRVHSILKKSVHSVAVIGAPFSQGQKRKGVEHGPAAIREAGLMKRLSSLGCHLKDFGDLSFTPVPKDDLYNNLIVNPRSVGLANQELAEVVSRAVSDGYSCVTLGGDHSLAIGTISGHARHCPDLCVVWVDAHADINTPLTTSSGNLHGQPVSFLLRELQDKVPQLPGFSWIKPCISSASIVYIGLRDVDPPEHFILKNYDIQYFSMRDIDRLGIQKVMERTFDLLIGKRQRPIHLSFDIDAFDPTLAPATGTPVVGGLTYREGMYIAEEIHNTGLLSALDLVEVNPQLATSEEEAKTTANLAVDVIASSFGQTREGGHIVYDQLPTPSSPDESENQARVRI
As to the kind of experiment: in vitro enzyme assay to detect the production of urea directly proportional to the activity of Arginase II. Further: in the data most compounds retested in dose-response had high values. The settings on record: 33.3 µM. Type of assay: functional.

The target in assay [6] is T3, Proteasome subunit beta (Trypanosoma cruzi) (UniProt O96673).
T3 sequence (whole entry): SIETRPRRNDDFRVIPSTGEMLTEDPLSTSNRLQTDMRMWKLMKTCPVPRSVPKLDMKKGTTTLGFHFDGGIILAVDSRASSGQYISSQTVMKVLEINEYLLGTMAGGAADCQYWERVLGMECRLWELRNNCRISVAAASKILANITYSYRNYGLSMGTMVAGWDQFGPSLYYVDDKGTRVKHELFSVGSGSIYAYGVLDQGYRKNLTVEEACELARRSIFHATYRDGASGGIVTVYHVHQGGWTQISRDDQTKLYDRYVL
As to the kind of experiment: Trypanosoma cruzi proteasome chymotrypsin-like activity (TcProtChymo) assay. Further: in the data most compounds retested in dose-response had high values. Type of assay: functional. The settings on record: 9.37 µM.

The species entered for another assay is Homo sapiens. As to the kind of experiment: To identify inhibition of the IFN signalling (Jak-Stat) pathway via expression of an eGFP reporter gene under the control of an IFN-stimulated response element (ISRE) containing MxA promoter. Type of assay: functional. Conditions: 30 µM. On the technique in general: A reporter such as luciferase makes a cellular process visible.

The target in assay [7] is T4, Tyrosyl-tRNA synthetase, putative (Trypanosoma cruzi (strain CL Brener)) (UniProt Q4DSP6).
T4 sequence (whole entry): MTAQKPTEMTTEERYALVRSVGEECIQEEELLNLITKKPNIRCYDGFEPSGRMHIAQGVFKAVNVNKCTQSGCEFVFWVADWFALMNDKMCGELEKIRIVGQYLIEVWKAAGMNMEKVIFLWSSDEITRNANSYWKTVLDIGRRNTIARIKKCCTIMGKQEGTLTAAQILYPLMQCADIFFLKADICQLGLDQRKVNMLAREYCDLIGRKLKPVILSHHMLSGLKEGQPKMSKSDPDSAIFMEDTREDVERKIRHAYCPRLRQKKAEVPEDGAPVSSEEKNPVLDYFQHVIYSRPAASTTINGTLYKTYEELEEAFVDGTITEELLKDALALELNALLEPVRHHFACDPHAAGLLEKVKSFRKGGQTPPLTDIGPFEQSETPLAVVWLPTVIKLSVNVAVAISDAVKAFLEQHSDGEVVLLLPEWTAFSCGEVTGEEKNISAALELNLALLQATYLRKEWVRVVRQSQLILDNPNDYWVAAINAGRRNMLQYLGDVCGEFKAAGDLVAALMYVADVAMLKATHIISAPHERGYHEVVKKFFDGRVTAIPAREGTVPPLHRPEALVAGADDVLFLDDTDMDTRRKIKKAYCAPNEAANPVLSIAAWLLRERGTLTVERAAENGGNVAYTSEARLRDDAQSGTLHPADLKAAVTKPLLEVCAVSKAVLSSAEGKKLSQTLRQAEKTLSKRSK
The assay is described as follows: Trypanosoma cruzi tyrosyl tRNA synthetase (TcYRS) _High Tyrosine SOP. Further: in the data most compounds retested in dose-response had high values. The class given is functional. Conditions: 30 µM.

The target of assay [8] is T4, Tyrosyl-tRNA synthetase, putative (Trypanosoma cruzi (strain CL Brener)). As to the kind of experiment: Trypanosoma cruzi tyrosyl tRNA synthetase (TcYRS) SOP. Type of assay: functional. The settings on record: 30 µM.
Assay [9] addresses Chromo domain-containing protein 1 (Saccharomyces cerevisiae (strain ATCC 204508 / S288c) (Baker's yeast)) (UniProt P32657). The assay is described as follows: ScCHD-1 Enzyme Inhibition Assay. Further: in the data most compounds retested in dose-response had high values. Type of assay: functional. The settings on record: 30 µM.

The structures appear in SMILES notation. For some of these results: Results with a measured potency or affinity are listed apart.

Chain of Protein translocase subunit SecA (Escherichia coli (strain K12)) (P10408 whole entry): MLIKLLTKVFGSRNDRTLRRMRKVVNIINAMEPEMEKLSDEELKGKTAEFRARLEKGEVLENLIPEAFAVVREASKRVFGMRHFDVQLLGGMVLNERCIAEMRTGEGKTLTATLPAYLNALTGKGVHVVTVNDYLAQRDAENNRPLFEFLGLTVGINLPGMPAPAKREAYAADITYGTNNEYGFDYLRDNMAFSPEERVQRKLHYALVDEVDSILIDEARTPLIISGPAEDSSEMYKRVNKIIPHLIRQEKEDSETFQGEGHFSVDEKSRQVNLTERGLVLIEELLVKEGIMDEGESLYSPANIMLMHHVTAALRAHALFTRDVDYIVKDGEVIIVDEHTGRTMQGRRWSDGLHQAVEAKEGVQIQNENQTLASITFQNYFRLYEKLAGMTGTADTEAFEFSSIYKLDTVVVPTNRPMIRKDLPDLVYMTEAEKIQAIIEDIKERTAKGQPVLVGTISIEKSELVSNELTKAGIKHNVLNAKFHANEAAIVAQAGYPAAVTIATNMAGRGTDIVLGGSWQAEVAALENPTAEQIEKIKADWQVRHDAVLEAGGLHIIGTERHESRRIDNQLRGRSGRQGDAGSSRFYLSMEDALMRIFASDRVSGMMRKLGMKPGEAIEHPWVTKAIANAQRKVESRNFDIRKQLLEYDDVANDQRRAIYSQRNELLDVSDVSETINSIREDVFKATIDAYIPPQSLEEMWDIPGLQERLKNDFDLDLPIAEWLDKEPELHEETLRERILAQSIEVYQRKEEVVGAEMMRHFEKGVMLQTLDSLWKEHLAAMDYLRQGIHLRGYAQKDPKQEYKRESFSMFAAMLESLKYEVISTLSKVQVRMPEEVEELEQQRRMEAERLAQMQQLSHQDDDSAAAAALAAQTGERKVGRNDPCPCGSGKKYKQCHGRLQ
Chain of Chromo domain-containing protein 1 (Saccharomyces cerevisiae (strain ATCC 204508 / S288c) (Baker's yeast)) (P32657 whole entry, the tested form may be a part): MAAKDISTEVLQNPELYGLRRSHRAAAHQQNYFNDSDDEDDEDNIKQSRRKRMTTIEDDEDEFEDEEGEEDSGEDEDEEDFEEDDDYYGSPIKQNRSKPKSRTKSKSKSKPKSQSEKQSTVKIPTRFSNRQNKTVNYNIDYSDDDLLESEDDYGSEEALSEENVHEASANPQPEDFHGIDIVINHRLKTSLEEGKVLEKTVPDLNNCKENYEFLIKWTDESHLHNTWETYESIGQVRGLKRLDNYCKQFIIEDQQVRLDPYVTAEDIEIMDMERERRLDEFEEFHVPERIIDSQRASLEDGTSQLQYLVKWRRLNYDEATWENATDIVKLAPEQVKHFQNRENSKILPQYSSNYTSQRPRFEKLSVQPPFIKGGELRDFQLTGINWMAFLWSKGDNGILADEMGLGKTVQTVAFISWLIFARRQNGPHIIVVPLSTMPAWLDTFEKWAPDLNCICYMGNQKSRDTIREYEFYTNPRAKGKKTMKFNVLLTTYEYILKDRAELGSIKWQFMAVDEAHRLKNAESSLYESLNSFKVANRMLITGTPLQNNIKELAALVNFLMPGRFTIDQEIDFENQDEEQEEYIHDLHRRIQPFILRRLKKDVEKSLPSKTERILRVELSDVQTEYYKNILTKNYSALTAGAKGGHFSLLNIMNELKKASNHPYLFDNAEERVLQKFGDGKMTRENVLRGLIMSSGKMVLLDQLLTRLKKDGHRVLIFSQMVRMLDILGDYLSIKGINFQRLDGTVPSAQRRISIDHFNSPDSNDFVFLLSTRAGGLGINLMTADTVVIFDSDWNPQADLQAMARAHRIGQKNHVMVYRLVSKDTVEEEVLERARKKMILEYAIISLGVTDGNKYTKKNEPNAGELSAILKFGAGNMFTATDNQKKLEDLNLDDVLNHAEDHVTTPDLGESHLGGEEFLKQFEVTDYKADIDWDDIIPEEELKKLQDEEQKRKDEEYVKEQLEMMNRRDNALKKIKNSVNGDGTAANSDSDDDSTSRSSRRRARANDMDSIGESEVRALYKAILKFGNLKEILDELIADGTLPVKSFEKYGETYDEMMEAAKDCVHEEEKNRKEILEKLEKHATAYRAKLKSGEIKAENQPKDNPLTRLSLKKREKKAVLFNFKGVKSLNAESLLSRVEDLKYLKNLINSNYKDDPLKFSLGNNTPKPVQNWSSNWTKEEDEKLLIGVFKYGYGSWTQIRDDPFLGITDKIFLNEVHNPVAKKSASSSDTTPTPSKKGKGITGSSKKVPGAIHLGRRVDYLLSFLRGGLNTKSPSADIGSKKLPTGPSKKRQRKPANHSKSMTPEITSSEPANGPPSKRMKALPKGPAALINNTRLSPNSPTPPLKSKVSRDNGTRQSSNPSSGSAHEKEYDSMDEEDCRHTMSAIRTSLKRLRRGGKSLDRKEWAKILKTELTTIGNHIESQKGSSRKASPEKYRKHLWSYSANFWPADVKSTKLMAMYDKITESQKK
Chain of Sialic acid-binding Ig-like lectin 9 (Homo sapiens) (Q9Y336 whole entry): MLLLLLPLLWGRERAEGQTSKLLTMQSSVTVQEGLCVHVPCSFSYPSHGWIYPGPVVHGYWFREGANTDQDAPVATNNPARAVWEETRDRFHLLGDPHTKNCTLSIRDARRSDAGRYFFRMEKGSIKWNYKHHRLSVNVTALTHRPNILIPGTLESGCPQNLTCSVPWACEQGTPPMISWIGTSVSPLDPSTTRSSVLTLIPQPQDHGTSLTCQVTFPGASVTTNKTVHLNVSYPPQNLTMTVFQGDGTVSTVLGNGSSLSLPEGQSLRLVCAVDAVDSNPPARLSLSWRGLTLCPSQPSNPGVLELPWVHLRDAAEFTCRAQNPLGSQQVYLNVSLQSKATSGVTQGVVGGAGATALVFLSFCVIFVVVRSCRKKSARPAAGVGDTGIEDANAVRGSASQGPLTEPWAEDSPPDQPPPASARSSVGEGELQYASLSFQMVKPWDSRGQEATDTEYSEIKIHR

`COc1cc(CCC(=O)NCC2CCCN2C)ccc1OCC(F)(F)F` (stereo not drawn): the Percent Effect is -2.12% in assay [1]; 7.89% in [2]; -14% in assay [3]; 4.13% in assay [4]; -0.0934% in the assay on Trypanosoma cruzi; -2.88% in assay [5]. In addition, the Percent Effect in assay [6] was 11.4%; in the assay filed under Homo sapiens it was 14.2%; in [7], 5.42%; in assay [8] it was 16.1%; in assay [9], -7.41%.

With `CN(Cc1ccc(F)cc1)C(=O)Cn1nc(-c2ccc(F)cc2)oc1=O`, the Percent Effect in assay [1] is -0.937%; in [2], 2.63%; in [3], 0.873%; in assay [4], -13.2%; in the assay with Trypanosoma cruzi it was -7.3%; in assay [5], 11.8%. For the same molecule, the Percent Effect in assay [6] is 15.4%; in the assay filed under Homo sapiens, 14.9%; in assay [7], -7.45%; in assay [8], -2.6%; in assay [9] it was -7.96%.

For `CCc1cnc(CN2CCCC2c2noc(C3CC3)n2)o1` (stereo not drawn), the Percent Effect in assay [1] is -2.28%; in assay [2], 10.8%; in assay [3], -15.2%; in assay [4], -4.49%; in the assay with Trypanosoma cruzi it was 5.94%; in assay [5], -18.4%. Moreover, the Percent Effect is 23.6% in assay [6]; 25.5% in the assay listed under Homo sapiens; 9.36% in assay [7]; 18.5% in assay [8]; -9.7% in assay [9].

In the case of `COCCN1CCC(CN(CC2CCCO2)C(=O)COC)CC1` (stereo not drawn), the Percent Effect is -4.47% in [1]; 15.3% in [2]; -11% in assay [3]; 28.6% in assay [4]; 7.09% in the assay with Trypanosoma cruzi; 4.86% in assay [5]. In addition, the Percent Effect was 5.79% in [6]; -0.94% in the assay listed under Homo sapiens; 3.16% in assay [7]; 15.4% in assay [8]; -9.34% in assay [9].

Consider `COC(=O)c1cccc(C(=O)N2CCCCC2CCn2ccnc2C)c1` (stereo not drawn), for which the Percent Effect in [1] is -7.31%; in assay [2], 8%; in assay [3] it was 0.551%; in assay [4], 4.41%; with Trypanosoma cruzi, 0.487%; in [5] it was -0.521%. The Percent Effect in assay [6] is 25.5%; in the assay listed under Homo sapiens, 13.4%; in assay [7], 3.83%; in [8], 11.1%; in assay [9], -2.11%.

For the molecule `Cc1ccc(CC(=O)N2CCCC(c3cc(C)[nH]n3)C2)cn1` (stereo not drawn), the Percent Effect was -4.35% in [1]; 13.5% in [2]; -1.96% in [3]; 17.6% in [4]; 5.66% in the assay with Trypanosoma cruzi; -4.25% in assay [5]. Besides, the Percent Effect in assay [6] is 3.77%; in the assay filed under Homo sapiens it was 12.1%; in assay [7], 3.96%; in assay [8], 15.8%; in [9], -0.933%.

As to `CC(=O)Nc1nc(C(=O)NC(C)c2ccc3c(c2)OCCO3)cs1` (stereo not drawn), the Percent Effect in assay [1] was -5.25%; in assay [2], 18.2%; in [3] it was 6.51%; in assay [4], -11.3%; in the assay with Trypanosoma cruzi, 5%; in assay [5], -4%. The Percent Effect in [6] was 8.97%; in the assay filed under Homo sapiens it was 14.6%; in assay [7], 3.81%; in assay [8] it was 21.2%; in assay [9], -21.9%.

For `Cc1cc(C)n(C2CN(CC(O)c3ccc4c(c3)OCO4)C2)n1` (stereo not drawn), the Percent Effect in assay [1] was -2.6%; in [2] it was -13%; in [3], 0.139%; in [4] it was 7.69%; with Trypanosoma cruzi it was 3.37%; in [5], -2.85%. Further, the Percent Effect in [6] was 4.56%; in the assay listed under Homo sapiens it was 26.7%; in [7], 15.5%; in assay [8] it was 12.2%; in [9], -2.01%.
